Measurements: PubChem BioAssay AID1671189 (National Center for Advancing Translational Sciences (NCATS), 2021)
Screen size: about 1,100 compounds; about 70 (6%) were called active. Another 22% or so got no clear call; they are omitted. The entries come from a sample that favours actives as a whole. Unmarked numbers belong to inactive results. Calls follow the shape of the dose curve; as a rule, active = well fitted curve in the direction sought with a large enough effect; inconclusive = small, poorly fitted or top-dose-only effect, or another doubt; inactive = no such curve, though single readings can be large or run the other way.

Biological target: Polyunsaturated fatty acid lipoxygenase ALOX12 (Homo sapiens) (UniProt P18054)
Sequence (P18054 whole entry, looked up): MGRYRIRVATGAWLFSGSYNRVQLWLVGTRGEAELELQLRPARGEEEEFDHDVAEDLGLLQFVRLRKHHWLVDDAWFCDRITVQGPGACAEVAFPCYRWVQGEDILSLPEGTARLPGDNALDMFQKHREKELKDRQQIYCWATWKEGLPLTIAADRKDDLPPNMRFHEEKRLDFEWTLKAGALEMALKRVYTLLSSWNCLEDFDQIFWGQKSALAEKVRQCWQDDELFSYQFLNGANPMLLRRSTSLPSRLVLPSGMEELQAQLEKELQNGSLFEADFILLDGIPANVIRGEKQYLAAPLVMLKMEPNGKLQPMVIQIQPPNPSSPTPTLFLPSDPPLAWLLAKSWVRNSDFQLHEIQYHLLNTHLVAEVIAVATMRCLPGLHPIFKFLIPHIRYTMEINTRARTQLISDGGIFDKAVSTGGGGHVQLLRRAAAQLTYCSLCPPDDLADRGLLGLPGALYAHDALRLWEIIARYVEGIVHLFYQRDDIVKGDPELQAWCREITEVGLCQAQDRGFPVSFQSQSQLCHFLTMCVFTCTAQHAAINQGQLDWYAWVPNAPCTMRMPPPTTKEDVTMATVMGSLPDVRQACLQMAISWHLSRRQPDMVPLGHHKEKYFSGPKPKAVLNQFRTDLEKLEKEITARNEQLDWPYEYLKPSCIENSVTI
Assay: Confirmatory qHTS assay for inhibitors of human arachidonate 12S-lipoxygenase (ALOX12): Round 2
Details: purified human 12-LOX, xylenol orange absorbance; series mostly up to 125 µM; activity change, negative = inhibition: at the top concentration
Source text: Assay Provider: Theodore R. Holman Ph.D. University of California, Santa Cruz, California Human lipoxygenase 12hLO is a member of the closely related lipoxygenase family of enzymes which catalyze the site-specific oxidation of arachidonic acid to various hormone precursor molecules and as such is a candidate for drug development in a variety of disease areas, such as cancer and inflammation. Inhibition of 12hLO activity was screened by utilizing arachidonic acid as a substrate. The extent of hydroperoxide product formation was measured by a secondary chromogenic reaction in which xylenol orange (XO, Sigma-Aldrich, cat. number 39,818-7) reacts with the ferric ions produced from the reaction between the hydroperoxide and ferrous ions. The Fe (III)-XO complex is characterized with red-shifted absorbance at 560 nm. A purified preparation of human 12hLO was supplied by Dr. Holman laboratory, University of California, Santa Cruz.
PROTOCOL TABLE SEQUENCE No. (e.g., 1, 2, 3, etc.); […] (e.g., Cells, Incubation, Reagent, etc.); VALUE; DESCRIPTION 1; Enzyme; 3 uL; 150 nM 12hLO enzyme solution dispensed in 1536-well Greiner black, clear bottom plates. 2; Compound; 23 nL; compounds and controls were added. 3; Incubate; 15 min; room temperature. 4; Substrate; 1 uL; 40 uM arachidonic acid (final concentration). 5; Incubate; 30 min; room temperature. 6; Reagent; 4 uL; Fe-XO solution was added to each well. 7; Incubation; 30 min; room temperature 8; Detector; absorbance; Read 1 at 405 nm absorbance using ViewLux (PerkinElmer) CCD imager. 9; Detector; absorbance; Read 2 at 573 nm absorbance using ViewLux (PerkinElmer) CCD imager. NOTES (numbers refer to sequence above) 1; 150 nM 12hLO (final concentration) in buffer solution (25 mM Hepes, 0.01% Triton X-100, pH 7.0) was dispensed in columns 1, 2, 5-48. Column 1 is neutral (100% activity). Buffer only was dispensed in columns 3 and 4 as no enzyme negative controls. The plates were covered with metal lids with gas-exchange holes. 2; Compounds were pin transferred via a Kalypsys Pin Tool (Wako USA) in column 5 - 48. Control compound was transferred in column 2, titration of nordihydroguaiaretic acid (NDGA, Sigma-Aldrich, N5023) with top concentration of 20 mM in DMSO then 1:3 dilution in duplicate. Dilution factor of 23 nL into 4 uL final assay volume. 3; Covered assay plates were incubated for 15 min at room temperature. 4; Substrate was added to start the reaction; 40 uM arachidonic acid (Sigma-Aldrich, St. Louis, MO) was dispensed throughout the plate. 6; Chromogenic detection reagent solution (divalent iron/xylenol orange, Fe-XO) was added to each well: 200 uM xylenol orange, 300 uM ferrous ammonium sulfate prepared freshly in 50 mM sulfuric acid. 8, 9; Two absorbance readouts were obtained at 405 nm and at 573 nm using a ViewLux high-throughput CCD plate imager (PerkinElmer). The 573 to 405 (Read 2 / Read 1) absorbance ratio was used to compute reaction progress.
% is scaled to controls: 0 for no effect and ±100 for the full control effect; potency is read from the fitted curve at half-maximal effect.

Compound	Potency	activity change, negative = inhibition
O=C(O)CCCC(=O)N1Cc2ccccc2CC2(CCCN2Cc2ccccc2)C1 (stereo not drawn)		-17.9%
Nc1cc(-c2ccccc2)ccc1O	0.273 µM (active)	
Cc1nc(N2CCC(C(=O)NCc3ccc(C(C)C)cc3)CC2)cc(C(F)(F)F)n1		-13.4% [at 64.5 µM]
Fc1ccc(OC2CN(Cc3ccc(C(F)(F)F)cc3)C2)cc1F		-5.08%
Cc1cc(C)c(CN2CCC3(Cc4ccccc4CNC3=O)C2)c(C)c1 (stereo not drawn)	0.879 µM (active)	
O=C(N1CCCCC1)N1CCCC(c2nnc3n2CCNC3)C1 (stereo not drawn)		-7.37%
COCc1cc(C[C@@H]2CC[C@H](O)[C@@H](CNC(=O)NC(C)C)O2)no1		-10.6% [at 64.5 µM]
CCOC(=O)N1CCC(NC)CC1		6.82%
O=C(NC1CCCCC1)O[C@@H]1CO[C@H]2[C@@H]1OC[C@@H]2n1nnnc1SCc1ccco1	7.08 µM (active)	
COc1ccc(CNc2ncnc3c2CN(C2CCCNCC2)C(=O)CN3C)cc1 (stereo not drawn)		-4.88%
CCOc1ccccc1CN1CCCCC12Cc1ccccc1CNC2=O (stereo not drawn)		-12.7%
O=Cc1cccc(N2CCN(C(=O)c3ccc4c(c3)OCO4)CC2=O)c1		-11%
CC1CCCN(c2ncnc3c2CN(C2CCCNCC2)C(=O)CN3C)C1 (stereo not drawn)		-9.31%
COc1ccc(Nc2cnc3ccc(-c4cccc(CO)c4)nn23)cc1OC		-2.32% [at 64.5 µM]
COc1ccc(-c2nc(C3CC3)nc3c2CN([S+](=O)([O-])c2ccccc2)CC3)cc1		-25.8%
COc1ccc(N2CC3CCC(C2)N3C(=O)c2ccc3c(c2)OCO3)cc1		-19.9%
COc1ccccc1-c1ccc(CN2CCCC(c3nc4ccc(F)cc4c(=O)[nH]3)C2)cc1 (stereo not drawn)		-29.2%
CN(C)CCCC(=O)N1Cc2ccccc2CC2(CCCCN2CC2CCNCC2)C1 (stereo not drawn)		-14.8%
C1CNCC(c2nc(C3CCOCC3)no2)C1 (stereo not drawn)		-7.31% [at 64.5 µM]
c1ccc(NCCN2CCCC2)cc1		-22.6% [at 233 µM]
CCOC(=O)Cn1c(=O)n(-c2ccccc2OC)c2nc(-c3cccc(F)c3)nc(C(N)=O)c21	4.4 µM (active)	
O=C(OCC#CCSc1nnc(-c2cccc3ccccc23)o1)c1ccsc1		-10.6% [at 64.5 µM]
CN1CC(=O)N(C2CCCNCC2)Cc2c(NCc3cccs3)ncnc21 (stereo not drawn)		-21.3%
N[C@@H]1CC[C@H](C(=O)N2CCC(c3nccn3Cc3ccncc3)CC2)C1		-14.6% [at 64.5 µM]
COc1ccccc1CNC(=O)Nc1cccs1	21.7 µM (active)	
CNCc1ccccc1Cl		-9.03% [at 233 µM]
CC(=O)NC1(C)CCN(Cc2cnc(-c3ccccc3OCc3ccccc3)s2)CC1	4.47 µM (active)	

Compound	Potency	activity change, negative = inhibition
O=C(c1ccccc1)N1CCn2c(nn(-c3cccc(Cl)c3)c2=O)C1		-29%
COc1ccc(CN2Cc3[nH]cnc3C[C@H]2c2nc(-c3ccncc3)no2)cc1		30.2%
O=C(c1ccc(Cl)cc1)N1CC2(CCN(Cc3ccc(Cl)cc3)C2)Cc2ccccc21 (stereo not drawn)	1.56 µM (active)	
CCC(=O)NC(c1cccs1)c1cc([N+](=O)[O-])c2cccnc2c1O (stereo not drawn)	6.11 µM (active)	
O=C(N1CCCC1)N1CCN(c2ccc(Cl)nn2)C(=O)C1		-25.5%
NCC(=O)N1Cc2ccccc2CC2(CCCCN2CC2CCOCC2)C1 (stereo not drawn)		2.3%
CC(C)Nc1oc(-c2cccc3ccccc23)nc1C#N		11.9% [at 64.5 µM]
Cc1cccc(CN2CCN(Cc3nc(-c4ccco4)oc3C)C(C)C2=O)c1 (stereo not drawn)		-7.87% [at 64.5 µM]
NCc1ccc(-c2cccc(Cl)c2)cc1		-14.7%
CC(=O)N1CCC2(CC1)CN(C(=O)Cc1csc(N)n1)Cc1ccccc1O2		0.398%
NCc1ccc(-c2cccc(O)c2)cc1		-27.6%
COc1cccc(N2C(=O)NC(=NC3CCCCC3)C23CCCN([S+](=O)([O-])c2cccs2)C3)c1 (stereo not drawn)		-25.9%
Cc1cc(C(=O)N2CCC(F)CC2)c2c(C3CCCN3)noc2n1 (stereo not drawn)		-10.6%
CNCc1ccccc1OC(F)(F)F		-3.02%
O=C(c1cc(C2CC2)nc2onc(C3CCCNC3)c12)N1CCCCC1 (stereo not drawn)		-15.8%
O=C(O)CCC(=O)N1Cc2ccccc2CC2(CCCN2Cc2cccnc2)C1 (stereo not drawn)		-6.82%
CC(=O)N1CCN(C(=O)CSCC(=O)O)C[C@H]1C(=O)N[C@H]1CCCNC1=O		-4.79% [at 64.5 µM]
OCC1CN(Cc2ccc(Cl)cc2)CC12CCNCC2 (stereo not drawn)		-4.83% [at 64.5 µM]
CCC(=O)NC(c1cc(Cl)c2cccnc2c1O)C1CC1 (stereo not drawn)	12.2 µM (active)	
O=C(NCC(F)(F)F)c1cc(C2CC2)nc2c1c(C1CCCN1)nn2-c1ccccc1 (stereo not drawn)		-27.3%
N#Cc1ccc(CN2CCC3(CN[S+](=O)([O-])c4cnccc4O3)C2)cc1 (stereo not drawn)		-2.99%
O=C1NCc2ccccc2CC12CCN(Cc1ccc(Oc3ccccc3)cc1)C2 (stereo not drawn)	55.5 µM (active)	
Cc1cc(C(=O)NC2CC2)c2c(C3CCNCC3)noc2n1		-1.86%
CCOCCNc1ncnc2c1CN(C1CCNCC1)C(=O)CN2C		-10.1%
C=CCNc1oc(-c2cccc3ccccc23)nc1C#N		1.51% [at 64.5 µM]
CN1C(=O)[C@@H]2C[C@@H](CN2C2CCCC2)Oc2ccccc21		14.6%
